# Among all 340,000 compounds or so, about 1,000 (0.29%) were called active. Cut-off read from the data, not from the text of the source: inconclusive = inhibition above about 29% without an active follow-up result; inactive = below that. The list is a sample of the results. Entries with a potency or affinity are not part of this list.
# Molecular target: Genome polyprotein (Dengue virus type 2 (strain 16681-PDK53)) (UniProt P29991)
# Assay: Dengue-2 NS5 methyltransferase inhibitors, primary screen, biochemical, confirmation dose response (AID 588689)
# Details: Dengue-2 NS5 methyltransferase capping enzyme assay, at 25 µM, stronger effect = higher value
# [1] = measured here: pilot screen replicate inhibition
# Sequence of Genome polyprotein (Dengue virus type 2 (strain 16681-PDK53)) (P29991 whole entry, looked up): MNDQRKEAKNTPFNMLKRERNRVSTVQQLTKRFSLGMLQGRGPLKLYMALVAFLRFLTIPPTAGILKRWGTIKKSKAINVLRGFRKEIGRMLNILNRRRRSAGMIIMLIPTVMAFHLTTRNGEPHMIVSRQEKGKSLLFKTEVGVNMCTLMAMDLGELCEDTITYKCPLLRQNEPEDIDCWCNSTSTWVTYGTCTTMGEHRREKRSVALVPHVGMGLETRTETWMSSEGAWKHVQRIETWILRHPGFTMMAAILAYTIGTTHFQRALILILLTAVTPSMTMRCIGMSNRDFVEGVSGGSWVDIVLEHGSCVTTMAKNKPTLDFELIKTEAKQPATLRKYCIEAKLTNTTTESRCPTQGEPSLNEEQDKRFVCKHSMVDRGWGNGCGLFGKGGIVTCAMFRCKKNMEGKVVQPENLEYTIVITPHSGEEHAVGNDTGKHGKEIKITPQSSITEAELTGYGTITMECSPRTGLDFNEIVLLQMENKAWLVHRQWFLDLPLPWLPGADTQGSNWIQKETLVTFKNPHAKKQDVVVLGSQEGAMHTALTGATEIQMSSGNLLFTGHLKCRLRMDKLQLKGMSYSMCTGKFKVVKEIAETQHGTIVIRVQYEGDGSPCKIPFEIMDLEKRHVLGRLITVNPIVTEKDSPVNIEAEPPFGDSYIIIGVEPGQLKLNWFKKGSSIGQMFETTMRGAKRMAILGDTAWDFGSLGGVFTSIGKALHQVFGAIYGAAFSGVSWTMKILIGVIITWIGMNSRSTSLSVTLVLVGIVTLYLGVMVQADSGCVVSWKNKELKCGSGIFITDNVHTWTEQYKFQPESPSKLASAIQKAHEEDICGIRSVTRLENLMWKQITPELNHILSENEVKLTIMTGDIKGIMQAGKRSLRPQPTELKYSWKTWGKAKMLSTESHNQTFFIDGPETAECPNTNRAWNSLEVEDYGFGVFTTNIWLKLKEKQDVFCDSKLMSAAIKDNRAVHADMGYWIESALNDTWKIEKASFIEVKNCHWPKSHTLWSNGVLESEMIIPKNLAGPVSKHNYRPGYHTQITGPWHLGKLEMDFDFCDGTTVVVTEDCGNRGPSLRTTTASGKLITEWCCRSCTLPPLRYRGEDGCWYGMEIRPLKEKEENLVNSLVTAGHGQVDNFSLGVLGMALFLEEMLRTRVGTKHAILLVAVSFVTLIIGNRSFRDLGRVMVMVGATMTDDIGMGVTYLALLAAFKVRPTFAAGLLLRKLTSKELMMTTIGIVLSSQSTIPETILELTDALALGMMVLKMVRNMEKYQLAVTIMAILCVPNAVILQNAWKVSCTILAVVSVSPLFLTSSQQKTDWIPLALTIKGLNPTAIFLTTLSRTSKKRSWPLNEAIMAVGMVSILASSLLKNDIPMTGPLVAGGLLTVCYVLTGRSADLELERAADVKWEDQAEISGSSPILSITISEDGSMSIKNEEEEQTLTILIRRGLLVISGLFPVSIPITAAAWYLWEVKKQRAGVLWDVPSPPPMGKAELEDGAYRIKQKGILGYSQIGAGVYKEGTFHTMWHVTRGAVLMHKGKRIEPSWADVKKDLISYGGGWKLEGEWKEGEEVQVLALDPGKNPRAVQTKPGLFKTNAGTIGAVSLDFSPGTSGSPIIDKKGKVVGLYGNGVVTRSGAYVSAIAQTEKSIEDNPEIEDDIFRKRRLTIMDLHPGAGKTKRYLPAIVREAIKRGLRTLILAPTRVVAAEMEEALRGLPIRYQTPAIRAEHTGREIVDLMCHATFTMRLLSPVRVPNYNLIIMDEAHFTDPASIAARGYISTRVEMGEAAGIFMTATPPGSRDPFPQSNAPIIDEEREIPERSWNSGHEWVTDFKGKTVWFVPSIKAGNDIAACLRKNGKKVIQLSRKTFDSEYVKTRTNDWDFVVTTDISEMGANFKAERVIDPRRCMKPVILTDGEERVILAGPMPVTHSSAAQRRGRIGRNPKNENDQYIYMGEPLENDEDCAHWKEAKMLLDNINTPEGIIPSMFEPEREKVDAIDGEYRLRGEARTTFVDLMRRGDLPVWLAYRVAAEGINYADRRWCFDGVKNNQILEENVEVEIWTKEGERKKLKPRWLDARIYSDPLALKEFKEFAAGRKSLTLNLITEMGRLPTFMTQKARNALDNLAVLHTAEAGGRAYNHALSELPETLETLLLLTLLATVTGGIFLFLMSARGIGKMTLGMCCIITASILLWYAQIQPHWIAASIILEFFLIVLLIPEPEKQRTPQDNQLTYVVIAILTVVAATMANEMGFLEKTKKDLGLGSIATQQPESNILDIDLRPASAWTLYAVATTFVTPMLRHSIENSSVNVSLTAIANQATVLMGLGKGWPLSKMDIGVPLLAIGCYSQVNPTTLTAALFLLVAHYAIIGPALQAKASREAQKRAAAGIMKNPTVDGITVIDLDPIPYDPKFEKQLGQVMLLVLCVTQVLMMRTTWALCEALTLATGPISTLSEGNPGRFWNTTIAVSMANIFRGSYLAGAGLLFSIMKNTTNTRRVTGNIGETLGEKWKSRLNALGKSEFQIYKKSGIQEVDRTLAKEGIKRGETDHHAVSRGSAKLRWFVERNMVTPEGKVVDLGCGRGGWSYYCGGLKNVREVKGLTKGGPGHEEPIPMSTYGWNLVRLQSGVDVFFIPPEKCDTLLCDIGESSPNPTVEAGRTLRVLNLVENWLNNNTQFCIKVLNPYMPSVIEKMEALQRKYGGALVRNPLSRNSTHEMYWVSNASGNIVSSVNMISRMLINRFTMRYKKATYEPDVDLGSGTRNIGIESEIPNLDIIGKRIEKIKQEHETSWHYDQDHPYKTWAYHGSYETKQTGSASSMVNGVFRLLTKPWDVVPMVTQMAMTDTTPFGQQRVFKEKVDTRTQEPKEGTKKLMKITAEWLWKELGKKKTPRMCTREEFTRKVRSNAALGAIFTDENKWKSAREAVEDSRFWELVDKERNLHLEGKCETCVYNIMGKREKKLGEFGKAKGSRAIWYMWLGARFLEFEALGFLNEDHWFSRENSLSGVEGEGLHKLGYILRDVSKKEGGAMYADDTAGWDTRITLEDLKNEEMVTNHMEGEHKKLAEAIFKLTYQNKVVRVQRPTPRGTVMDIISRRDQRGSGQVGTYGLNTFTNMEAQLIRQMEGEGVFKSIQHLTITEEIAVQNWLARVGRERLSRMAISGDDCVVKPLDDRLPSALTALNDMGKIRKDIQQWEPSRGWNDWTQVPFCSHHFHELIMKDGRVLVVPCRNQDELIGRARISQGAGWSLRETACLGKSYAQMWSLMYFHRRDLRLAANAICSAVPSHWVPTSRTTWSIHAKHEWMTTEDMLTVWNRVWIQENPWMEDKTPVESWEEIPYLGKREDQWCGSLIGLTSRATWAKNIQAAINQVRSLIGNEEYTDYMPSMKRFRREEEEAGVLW
Compound,inhibition,inhibition [1] [%]
NC(=O)c1ccc(=O)n(Cc2ccc(F)c(F)c2)c1,-1.31% (inactive),
Cc1cc(C(c2ccc(O)cc2)c2cc(C)c(O)cc2C)c(C)cc1O,-0.79% (inactive),
Cc1ccc(N)cc1O,-2.91% (inactive),
Cc1ccc(CNC(=O)C(C(=O)NCc2ccc(C)o2)c2ncc(C(F)(F)F)cc2Cl)o1,-13.8% (inactive),
COc1ccc(Br)cc1C(=O)NC(=S)Nc1ccc(Cl)c(C(=O)O)c1,4.69% (inactive),
COc1ccc(Br)cc1/C=C/C(=O)NC(=S)Nc1ccc(CN2CCOCC2)cc1,-10.4% (inactive),
CC1(C)OC(=O)C(=NNc2ccccc2)C(=O)O1,-0.73% (inactive),
c1ccc(NN=C2c3ccccc3-c3ccccc32)cc1,-1.94% (inactive),
COc1ccc(N(C)C(=O)c2ccc3c(c2)nnn3C)cc1,-4.51% (inactive),
O=C(CN1CCOCC1)Nc1ccccc1NC(=O)C1CCN(c2ncccn2)CC1,-11.3% (inactive),
COC(=O)[C@@]1(Cc2ccccc2)[C@H]2C(=O)N(C)C(=O)[C@H]2[C@H]2CN=C(SCc3ccc(C)cc3)N21,1.99% (inactive),0.61
N/C(=N\OC(=O)c1ccco1)c1ccc(Br)cc1,-5.29% (inactive),
Cc1csc(/C(=N/OC(=O)c2ccco2)C(N)=O)n1,-32.5% (inactive),
O=C(CCCOc1cccc(Br)c1)NCCOc1ccccc1,-4.07% (inactive),
Cn1c(=O)c2sccc2n(CC(=O)NCCC2=CCCCC2)c1=O,-7.27% (inactive),
CCN(CC)Cc1nc2c(c(=O)[nH]1)C1(CCCCC1)Cc1ccccc1-2,-5.55% (inactive),
COC(=O)c1ccc(N2NC(=O)/C(=C/c3cc(OC)c(O)c(OC)c3)C2=O)cc1,-24.8% (inactive),
O=Cc1ccc(-c2ccccc2C(=O)O)o1,-2.22% (inactive),
COc1ccc(NC(=O)/C(C#N)=C/c2ccc(-c3ccc(Cl)c(C(=O)O)c3)o2)cc1,3.44% (inactive),
O=C1NN(c2cccc(Br)c2)C(=O)/C1=C/c1ccc(-c2cc([N+](=O)[O-])ccc2O)o1,70.1% (inactive),

Compound,inhibition,inhibition [1] [%]
COC(=O)c1ccc(N2NC(=O)/C(=C/c3ccc(OC)c(OC)c3)C2=O)cc1,34.3% (inactive),
Cc1nnc(NC(=O)c2ccc3c(c2)OCO3)s1,8.19% (inactive),
Cc1noc(C)c1CSCC(=O)Nc1nc2ccc(S(C)(=O)=O)cc2s1,-2.95% (inactive),
N#CCC(=O)N/N=C/c1ccc(OS(=O)(=O)c2ccccc2)cc1,-3.76% (inactive),-2.42
COC(=O)Cn1c(CCS(=O)(=O)c2ccc(Cl)cc2)nc2ccccc21,-5.46% (inactive),
Cc1ccc(-c2cnc3ccccc3n2)cc1C,-6.51% (inactive),
O=C(Nc1ccc2c(c1)OCO2)c1n[nH]c(=O)c2ccccc12,11.1% (inactive),
CSCCC(NC(=O)C1CC1)c1nc2ccccc2[nH]1 (stereo unspecified),-5.48% (inactive),
C[C@H](NC(=O)c1nc[nH]c1C(=O)N1CCN(C(=O)OC(C)(C)C)CC1)C(=O)OCc1ccccc1,-2.48% (inactive),
O=C(Nc1ccc(C(F)(F)F)cc1)c1csc(-c2ccncc2)n1,-2.96% (inactive),
CSc1nsc(SC)c1NC(=O)N1CCCC1,-1.61% (inactive),
O=C(O)c1cc(-c2ccc(/C=C3\NC(=O)N(c4ccccc4)C3=O)o2)ccc1Cl,3.09% (inactive),
C#CCN1C(=O)S/C(=C\c2ccc(-c3ccc(Cl)c(C(=O)O)c3)o2)C1=O,2.31% (inactive),
O=C(O)c1cc(-c2ccc(/C=C3\NC(=O)N(c4ccc(Cl)cc4)C3=O)o2)ccc1Cl,13.8% (inactive),
Cc1ccc(N2NC(=O)/C(=C/c3ccc(-c4ccc(Cl)c(C(=O)O)c4)o3)C2=O)cc1,15.4% (inactive),
Cc1cn([C@H]2C[C@H](O)[C@@H](CNC(=O)CNC(=O)CN)O2)c(=O)[nH]c1=O,2.27% (inactive),
CCOc1ccc2nc(N/C(N)=N/S(=O)(=O)c3ccc(C)cc3)nc(C)c2c1,-2.74% (inactive),
Cc1ccc(NC(=O)CC(=O)c2ccccc2)cc1C,-1.66% (inactive),
C[C@H](NC(=O)c1ccccc1Cl)C(=O)OC(C(=O)Nc1cc(C(F)(F)F)ccc1Cl)c1ccccc1 (stereo partly specified),6.11% (inactive),
O=C(O)c1cc(S(=O)(=O)Nc2ccccc2C(=O)O)ccc1O,24.8% (inactive),

Compound,inhibition,inhibition [1] [%]
Oc1ccccc1N=N/C(=N/Nc1ccccc1O)c1ccccc1,6.32% (inactive),
Cc1cccc(NC(=O)c2cc(NC(=O)C3CCCCC3C(=O)O)ccc2N2CCOCC2)c1 (stereo unspecified),3.25% (inactive),
CC(=O)Nc1ccc(N2CCCCC2)c(C(=O)Nc2cccc(C)c2)c1,1.3% (inactive),
Cc1cnc(C(=O)OCc2nc3ccsc3c(=O)[nH]2)cn1,-4.41% (inactive),
Cc1ncc(CN2CCCC(C(=O)Nc3ccc(-c4ccco4)cc3)C2)cn1 (stereo unspecified),-25.6% (inactive),
O=C1C(=O)c2ccc(-c3ccccc3)cc2-c2ccccc21,-10.1% (inactive),8.18
O=C1C(=C(O)c2ccccc2)C(=O)c2ccccc21,12.9% (inactive),
COc1ccccc1-n1cc(-c2ccccc2)c2c(=S)nc[nH]c21,7.35% (inactive),
COc1ccc(NC(=O)CCCc2ccccc2)cc1OC,-7.95% (inactive),
CC(=O)NC(CC(=O)OCC(=O)c1ccc(NC(=O)CC(C)C)cc1)c1ccccc1 (stereo unspecified),-7.74% (inactive),
O=C(O)c1cccc(NC2=C(N3CCOCC3)C(=O)c3ccccc3C2=O)c1,15% (inactive),
O=C1C(Cl)=C(NCCCO)C(=O)c2ccccc21,-6.93% (inactive),
O=C1C(Cl)=C(Nc2ccc(O)cc2)C(=O)c2ccccc21,27.1% (inactive),
O=S(=O)(Nc1ccc2cn[nH]c2c1)c1ccc(Cl)cc1,-2.71% (inactive),
O=C1C(Cl)=C(Nc2ccccc2)C(=O)c2ccccc21,5.85% (inactive),
O=C(O)c1cccc(NC2=C(n3nnc4ccccc43)C(=O)c3ccccc3C2=O)c1,0.29% (inactive),
CCNC1=C(Cl)C(=O)c2ccccc2C1=O,6.43% (inactive),
Cc1ccc(NC2=C(Cl)C(=O)c3ccccc3C2=O)cc1,-0.64% (inactive),

# Reference: PubChem BioAssay AID588689 (Southern Research Specialized Biocontainment Screening …, 2011)
